# Records with an inconclusive call do not appear. A call without a number means that no potency is given here. Unmarked numbers belong to inactive results. Calls of active or inactive are those of the source. Calls come from the whole dose curve; as a rule, active = well fitted activation curve with a large enough effect in the repeat runs; inconclusive = weak or mixed curves; inactive = flat fitted curve, though single readings scatter.
# Assay: A CellTox Green Cytotoxicity Assay to monitor cytotoxicity in HEK293 cells - 8 hour (AID 1224884); note: nearly all actives have a fitted effect of over 35% in size
# Settings: CellTox Green fluorescence; series mostly up to 76.8 µM
# Excerpt: National Center for Advancing Translational Sciences [NCATS]
# NIH Chemical Genomics Center [NCGC]
# U.S. Environmental Protection Agency [EPA]
# National Institutes of Environmental Health Sciences [NIEHS]
# National Toxicology Program [NTP]
# Cell-based models are critical for drug discovery. Determining the natural cytotoxic effects resulting from test compounds is an essential research activity. A CellTox Green Cytotoxicity Assay to monitor cytotoxicity in real time of continues cell culture during 40 hours of the compound treatment was used to screen Tox21 10K library compounds in Hek293 cells. CellTox Green Cytotoxicity Assay is a nonlytic, homogeneous, biofluorescent method to measure cytotoxicity in cell culture after experimental manipulation. The assay system uses a proprietary asymmetric cyanine dye that is excluded from viable cells but preferentially stains the dead cell's DNA. […] Viable cells produce no appreciable increases in fluorescence. Therefore, the fluorescence signal produced by the binding interaction with dead cell DNA is proportional to cytotoxicity.
# The mixture of Hek293 cell suspension and reagents were dispensed at 600cells/6 ul/well in 1536-well tissue culture treated black solid bottom plates using a Multidrop dispenser. After the assay plates were incubated at a 37 C/5% CO2 incubator for 5 hours, 23 nL of compounds dissolved in DMSO, positive and negative controls was transferred to the assay plate by a pintool work station. The plates were incubated at 37 C for 40 hours. The fluorescence intensity were measured at 0h, 8h, 16h, 24h, 32h and 40h time points using ViewLux plate reader during compound treatment.
SMILES,Potency,cytotoxicity increase
CCCCCCCCCCCCCCCCCC(=O)OCCCCCCCCCCCCCC(C)C,inactive,
Nc1ccc2cc(S(=O)(=O)O)ccc2c1,inactive,
CCCc1ccc(N)cc1,inactive,
CCC(C)OC(=O)N1CCCCC1CCO (stereo not given),inactive,
C1CCCCCCCCCCC1,,-28.5% [at 15.8 µM]
O=C(O)C(O)[C@H](O)[C@@H](O)[C@H](O)[C@H](O)CO (stereo not given in full),inactive,
OCCN1C[C@H](O)[C@@H](O)[C@H](O)[C@H]1CO,inactive,
O=C(O)CCNC(=O)c1ccc(N=Nc2ccc(O)c(C(=O)O)c2)cc1,inactive,
CCCCc1ccc2cccc(S(=O)(=O)O)c2c1,inactive,
C=C(C)C(=O)NCCC[N+](C)(C)C,inactive,
N#CCc1ccccc1[N+](=O)[O-],inactive,
Cc1ncc(CSSCc2cnc(C)c(O)c2CO)c(CO)c1O,inactive,
COc1cc(C)cc(O)c1,inactive,
C(=C(c1ccccc1)c1ccccc1)c1ccccc1,inactive,
C=C(C)[C@H]1CC=C(C)CC1,inactive,
CCC(=O)Nc1cccc(N)c1,inactive,
CC(CCO)CCCC(C)(C)O (stereo not given),inactive,
Cc1nccn1CC1CCc2c(c3ccccc3n2C)C1=O (stereo not given),inactive,
CC(=O)c1ccc(C)cc1,inactive,
Cc1cc(C)c(NC(=O)CN(CC(=O)O)CC(=O)O)c(C)c1Br,inactive,

SMILES,Potency,cytotoxicity increase
NS(=O)(=O)c1cc2c(cc1Cl)NC(CSCc1ccccc1)=NS2(=O)=O,inactive,
CCN(CC)C(=O)c1ccc(O)c(OC)c1,inactive,
COc1ccc(COC=O)cc1,inactive,
COC(=O)CCCCCCCCC(=O)OC,inactive,
C=C(C)C(=O)OCCCCCCCCCCCCCCCCCC,,-3.54% [at 15.8 µM]
OC[C@H]1O[C@@H]2O[C@H]3[C@H](O)[C@@H](O)[C@@H](O[C@H]4[C@H](O)[C@@H](O)[C@@H](O[C@H]5[C@H](O)[C@@H](O)[C@@H](O[C@H]6[C@H](O)[C@@H](O)[C@@H](O[C@H]7[C@H](O)[C@@H](O)[C@@H](O[C@H]8[C@H](O)[C@@H](O)[C@@H](O[C@H]9[C@H](O)[C@@H](O)[C@@H](O[C@H]1[C@H](O)[C@H]2O)O[C@@H]9CO)O[C@@H]8CO)O[C@@H]7CO)O[C@@H]6CO)O[C@@H]5CO)O[C@@H]4CO)O[C@@H]3CO,inactive,
O=[N+]([O-])c1ccc(Oc2ccc([N+](=O)[O-])cc2)cc1,inactive,
COc1cccc(Br)c1,inactive,
O=S(=O)(c1cccc2cnccc12)N1CCCNCC1,inactive,
CCCCCCCCCCCCCCCCCCOCC(O)CO (stereo not given),inactive,
Cc1onc(-c2ccccc2)c1-c1ccc(S(N)(=O)=O)cc1,inactive,
COc1cccc(OC)c1,inactive,
OC/C=C/c1ccccc1,inactive,
Nc1ncnc2c1ncn2Cc1c(F)cccc1Cl,inactive,
CCCCCCCCN(C)CCCCCCCC,inactive,
OCCCCCCO,inactive,
COCCOC(=O)CC#N,inactive,
C=CCSCC1Nc2cc(Cl)c(S(N)(=O)=O)cc2S(=O)(=O)N1 (stereo not given),inactive,
NC(=O)Nc1nc2ccccc2[nH]1,inactive,
Oc1ccc2c(c1)OC[C@@H](N1CCC(O)(c3ccc(F)cc3)CC1)[C@H]2O,inactive,

# From PubChem BioAssay (Tox21)
